Pf growth 48h: inhibits P. falciparum growth in the first generation, 48 h; P. falciparum luciferase growth in erythrocytes, 48 h; Potency, µM (series often up to 28.7 µM), inactives show top-dose activity change, negative = inhibition, actives largely listed as inhibitors; actives 5.9% (n = 310,000); AID 504832; further: potency means the concentration at half of the fitted maximal effect; on the % scale 0 is the no-effect control and ±100 the full control effect
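Firefly luciferase activity from engineered P. falciparum reports growth; inhibitors lower the luminescent signal. Cultures contained 2% hematocrit erythrocytes at 0.1% final parasitemia.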
NS1 inh: blocks influenza NS1 protein function | AID 2326 | actives 0.4% (n = 270,000) | Potency, µM (titrated, usually from 46.1 µM), without a hit: top-dose activity, positive = more growth; calls by dose curve; further: potency means the concentration at half of the fitted maximal effect; actives are rising curves; nearly all actives have a fitted effect of over 50% in size
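Compounds were scored for reversing the slow growth caused by influenza A NS1 in S. cerevisiae, measured by optical density at 600 nm. Assay medium contained 2% galactose at pH 6.0; NS1-free yeast of the same strain were the positive control.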
Shiga inhibitor: inhibitors of Shiga toxin in Vero cells. Vero cells, Shiga toxin protein synthesis inhibition reporter. AID 2315. actives 9.2% (n = 290,000). inhibition, % at 38.7 µM; in the data active means inhibition mostly above about 28%, no sharp cut-off; inactive means mostly below about 43%; further: 0% is about no effect
Cycloheximide cs: counter-screen hit for Shiga toxin inhibitors, cycloheximide. cell reporter, cycloheximide protein synthesis inhibition counterscreen. max response, %. actives 12% (n = 300,000). AID 2314; in the data active means max response mostly above about 13%, no sharp cut-off; inactive means mostly below about 14%; further: read at 38.3 µM for the half of the compounds with a filed dose; 0% is about no effect
Pf growth 96h: P. falciparum growth inhibition at 96 hours. P. falciparum luciferase reporter growth, 96 h. Potency, µM (highest dose often 28.7 µM), without a hit: at the highest dose activity change, negative = inhibition, usual class: inhibitors. actives 6.9% (n = 320,000); further: potency means the concentration at half of the fitted maximal effect; on the % scale 0 is the no-effect control and ±100 the full control effect
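Delayed-death screen, second-generation endpoint: infected erythrocytes, 2% hematocrit, 0.05% parasitemia final; 96 hours at 37 C, 5% CO2; luciferase detection reagent; luminescence decrease equals reduced growth.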
* marks the source's active call; other numbers are inactive results; ! = not active in a repeat. Hits are enriched below; roughly 21% of the tested compounds scored in any of these assays. Unless noted, the call rests on the fitted dose curve; in most records, active means well fitted inhibition curve with a large enough effect; inconclusive means small, poorly fitted or top-dose-only effect, or another doubt; inactive means no such curve, though single readings can be large or run the other way.

CC(NC(=O)c1cccc(OC2CCN(C3CCN(C)CC3)CC2)c1)c1ccccc1 (stereo unspecified) was read as Pf growth 48h inconclusive, NS1 inh 9%, Shiga inhibitor -6, Cycloheximide cs 2 and Pf growth 96h inconclusive.
For O=C(COc1ccccc1)Nc1nc2c(s1)CCCC2 the results were Pf growth 48h 120%, NS1 inh -8%, Shiga inhibitor 83*, Cycloheximide cs 39* and Pf growth 96h -28%.
`COc1ccc(CCNC(=O)Cn2nnc(C(=O)Nc3ccc(Br)cc3)c2N)cc1OC` gave Pf growth 48h 15%, NS1 inh -6%, Shiga inhibitor 19, Cycloheximide cs 31* and Pf growth 96h 25%.
For Oc1ccc(-c2n[nH]c(C(F)(F)F)c2-c2ccccc2)c(O)c1 the results were Pf growth 48h -17%, NS1 inh 5%, Shiga inhibitor -10, Cycloheximide cs 0 and Pf growth 96h 32%.
`Cc1cc(NC(=O)Cn2c(=O)c3c(ncn3CC(C)C)n(Cc3ccccc3)c2=O)no1` gave Pf growth 48h 8.3µM*, NS1 inh -3%, Shiga inhibitor 21, Cycloheximide cs 0 and Pf growth 96h 4.7µM*.
Screening CC1Cc2ccccc2N1C(=O)C1CCCN(S(=O)(=O)c2cccc3nsnc23)C1 (stereo unspecified) returned Pf growth 48h inconclusive, NS1 inh 6%, Shiga inhibitor -11, Cycloheximide cs -1 and Pf growth 96h inconclusive.
Cc1ccc(S(=O)(=O)Cn2nnnc2C(c2ccccc2)N2CCN(c3ncccn3)CC2)cc1 (stereo unspecified) was read as Pf growth 48h 9.3µM*, NS1 inh 13%, Shiga inhibitor -5, Cycloheximide cs -3 and Pf growth 96h 73%.
For Cc1ccc(C(=O)Nc2cnc3sc(C)nn3c2=O)cc1 the results were Pf growth 48h 93%, NS1 inh -4%, Shiga inhibitor 58*, Cycloheximide cs 37* and Pf growth 96h 6%.
`Cc1ccc(S(=O)(=O)Cn2nnnc2C(c2ccccc2)N2CCN(c3ccccc3)CC2)cc1` (stereo unspecified) gave Pf growth 48h 13µM*, NS1 inh inconclusive, Shiga inhibitor -3, Cycloheximide cs -3 and Pf growth 96h inconclusive.
Screening CC(=O)Cn1c(CN2CCN(C(=O)c3ccco3)CC2)nc2c1c(=O)n(C)c(=O)n2C returned Pf growth 48h -14%, NS1 inh 0%, Shiga inhibitor 1, Cycloheximide cs -1 and Pf growth 96h 6%.
CCOC(=O)c1sc2nc(NC(=O)COc3ccccc3)sc2c1C was read as NS1 inh -5%, Shiga inhibitor 0, Cycloheximide cs 1 and Pf growth 96h 1.7µM*.
For Cc1cc2c(cc1S(=O)(=O)NCCc1ccc(Cl)cc1)OCC(=O)N2 the results were Pf growth 48h 6%, NS1 inh -4%, Shiga inhibitor -2, Cycloheximide cs -1 and Pf growth 96h inconclusive.
CC(=O)c1sc(NC(=O)CCOc2ccccc2)nc1C was read as Pf growth 48h 73%, NS1 inh 0%, Shiga inhibitor 77*, Cycloheximide cs 34* and Pf growth 96h 40%.
`O=c1[nH]c(-c2ccccn2)nc2sc(-c3ccccc3)cc12` gave Pf growth 48h 62%, Shiga inhibitor 118*, Cycloheximide cs 49* and Pf growth 96h inconclusive.
For O=C(c1ccco1)N1CCN(C(c2ccc(F)cc2)c2nnnn2Cc2cccs2)CC1 (stereo unspecified) the results were Pf growth 48h inconclusive, NS1 inh -7%, Shiga inhibitor -12, Cycloheximide cs 15 and Pf growth 96h 0.93µM*.
Cc1ccc(N(CC(=O)Nc2cc(C)ccc2C)S(C)(=O)=O)cc1 was read as Pf growth 48h 10%, NS1 inh 21%, Cycloheximide cs -5 and Pf growth 96h 9%.
For O=C(NCc1ccco1)c1ccc(CS(=O)(=O)Cc2ccc(Cl)cc2)o1 the results were Pf growth 48h -18%, NS1 inh -9%, Shiga inhibitor -1, Cycloheximide cs -4 and Pf growth 96h 12%.
`CNC(=O)CN(c1cc(C)ccc1C)S(C)(=O)=O` gave Pf growth 48h -14%, NS1 inh 4%, Shiga inhibitor 7, Cycloheximide cs -3 and Pf growth 96h -13%.
COc1ccc(C(c2nnnn2CS(=O)(=O)c2ccc(C)cc2)N2CCN(c3ncccn3)CC2)cc1 (stereo unspecified) was read as Pf growth 48h 9.3µM*, NS1 inh 12%, Shiga inhibitor 15, Cycloheximide cs -3 and Pf growth 96h inconclusive.
`Cc1cc(NC(=O)Cn2c(=O)c3c(ncn3CCC(C)C)n(Cc3ccccc3)c2=O)no1` gave Pf growth 48h 3.3µM*, NS1 inh -15%, Shiga inhibitor -11, Cycloheximide cs 3 and Pf growth 96h 6%.
`CC(C)Cn1cnc2c1c(=O)n(CC(=O)Nc1ccc3c(c1)OCO3)c(=O)n2Cc1ccccc1` gave Pf growth 48h 9.3µM*, NS1 inh -35%, Shiga inhibitor -8, Cycloheximide cs -3 and Pf growth 96h 10µM*.
O=C(NCc1ccco1)c1ccc(Cl)c(S(=O)(=O)N2CCOCC2)c1 was read as Pf growth 48h 2.3µM*, NS1 inh 1%, Shiga inhibitor 14 and Cycloheximide cs 10.
O=C(Nc1ccc(Cl)c(Cl)c1)N1N=CCC1c1ccccc1 (stereo unspecified) was read as Pf growth 48h -1%, NS1 inh 6%, Shiga inhibitor 2, Cycloheximide cs 12 and Pf growth 96h inconclusive.
N#CC1=C(N)N(c2ccccc2Sc2ccccc2)C(=O)C1 was read as Pf growth 48h -2%, NS1 inh 21%, Shiga inhibitor -3 and Cycloheximide cs -4.
CC(Sc1ncn[nH]1)C(=O)Nc1cc(C(F)(F)F)ccc1Cl (stereo unspecified) was read as Pf growth 48h -28% and Pf growth 96h -30%.
For O=C(Nc1ccccc1)c1ccc(NCc2ccco2)c(S(=O)(=O)N2CCOCC2)c1 the results were Pf growth 48h inconclusive, NS1 inh inconclusive, Shiga inhibitor 16, Cycloheximide cs 10.0* and Pf growth 96h 23%.
Screening COc1ccccc1CNC(=O)c1ccc(-c2ccccc2C(F)(F)F)o1 returned Pf growth 48h inconclusive, NS1 inh -3%, Shiga inhibitor 11, Cycloheximide cs -1 and Pf growth 96h inconclusive.
`O=C(N/N=C/c1c[nH]c2ccccc12)c1ccn[nH]1` gave Pf growth 48h 64%, Shiga inhibitor 46, Cycloheximide cs 28* and Pf growth 96h 117%.
Screening C=CC[n+]1c(/C=C/c2ccc(OC(C)=O)c(OC)c2)ccc2ccccc21 returned NS1 inh 12%, Shiga inhibitor 5, Cycloheximide cs 2 and Pf growth 96h inconclusive.
For O=C(Cc1c(F)cccc1Cl)Nc1ccccc1N1CCCCC1 the results were Pf growth 48h 0%, NS1 inh -7%, Shiga inhibitor 16, Cycloheximide cs -1 and Pf growth 96h 13µM*.
`CCn1ncc(Br)c1C(=O)Nc1ccc(-c2ccno2)cc1` gave Pf growth 48h -10%, NS1 inh -1%, Shiga inhibitor 7, Cycloheximide cs 9.8* and Pf growth 96h inconclusive.
For O=C(Nc1ccccc1F)Nc1ccccc1N1CCCCC1 the results were Pf growth 48h inconclusive, NS1 inh -50%, Shiga inhibitor 11, Cycloheximide cs 10.0* and Pf growth 96h inconclusive.
For CC(=O)c1ccc(N2CCN(C(C)C(=O)NC3CCCc4ccccc43)CC2)cc1 (stereo unspecified) the results were Pf growth 48h -21%, NS1 inh -3%, Shiga inhibitor -1, Cycloheximide cs 11 and Pf growth 96h 0%.
`Cc1[nH]c2ccccc2c1SCc1n[nH]c(=S)n1C` gave Pf growth 48h 9%, NS1 inh inconclusive, Shiga inhibitor 6, Cycloheximide cs 0 and Pf growth 96h 0%.
